Test results reported in PubChem BioAssay AID1445 (SRMLSC, 2008).
The whole screen tested about 220,000 compounds, of which about 910 (0.41%) were called active.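 Rule for the calls: active = primary inhibition above the hit cutoff, then over 50% inhibition at one or more dose response concentrations (cut at about 23% in these data, passing the limit was not always enough); inconclusive = conflicting primary data, or primary hits not chosen for dose response; inactive = low primary inhibition, or under 50% at every dose.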 The list comes from a sample in which actives are over-represented; it also holds similar structures and randomly drawn compounds. Measured potencies and affinities stand elsewhere.

Each molecule was assayed against Aminopeptidase N (Plasmodium falciparum (isolate 3D7)) (UniProt O96935) (assay: P. falciparum M1AAP inhibitors, biochemical, fluorogenic H-Leu-NHMec substrate, 1536-well (AID 1445;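 note: plate controls were DMSO full reaction for no effect and no enzyme background for full effect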)). Conditions: recombinant M1AAP, H-Leu-NHMec fluorogenic kinetic assay; at 30 µM, hits give high values unless noted.
Chain of Aminopeptidase N (Plasmodium falciparum (isolate 3D7)) (O96935 whole entry, looked up): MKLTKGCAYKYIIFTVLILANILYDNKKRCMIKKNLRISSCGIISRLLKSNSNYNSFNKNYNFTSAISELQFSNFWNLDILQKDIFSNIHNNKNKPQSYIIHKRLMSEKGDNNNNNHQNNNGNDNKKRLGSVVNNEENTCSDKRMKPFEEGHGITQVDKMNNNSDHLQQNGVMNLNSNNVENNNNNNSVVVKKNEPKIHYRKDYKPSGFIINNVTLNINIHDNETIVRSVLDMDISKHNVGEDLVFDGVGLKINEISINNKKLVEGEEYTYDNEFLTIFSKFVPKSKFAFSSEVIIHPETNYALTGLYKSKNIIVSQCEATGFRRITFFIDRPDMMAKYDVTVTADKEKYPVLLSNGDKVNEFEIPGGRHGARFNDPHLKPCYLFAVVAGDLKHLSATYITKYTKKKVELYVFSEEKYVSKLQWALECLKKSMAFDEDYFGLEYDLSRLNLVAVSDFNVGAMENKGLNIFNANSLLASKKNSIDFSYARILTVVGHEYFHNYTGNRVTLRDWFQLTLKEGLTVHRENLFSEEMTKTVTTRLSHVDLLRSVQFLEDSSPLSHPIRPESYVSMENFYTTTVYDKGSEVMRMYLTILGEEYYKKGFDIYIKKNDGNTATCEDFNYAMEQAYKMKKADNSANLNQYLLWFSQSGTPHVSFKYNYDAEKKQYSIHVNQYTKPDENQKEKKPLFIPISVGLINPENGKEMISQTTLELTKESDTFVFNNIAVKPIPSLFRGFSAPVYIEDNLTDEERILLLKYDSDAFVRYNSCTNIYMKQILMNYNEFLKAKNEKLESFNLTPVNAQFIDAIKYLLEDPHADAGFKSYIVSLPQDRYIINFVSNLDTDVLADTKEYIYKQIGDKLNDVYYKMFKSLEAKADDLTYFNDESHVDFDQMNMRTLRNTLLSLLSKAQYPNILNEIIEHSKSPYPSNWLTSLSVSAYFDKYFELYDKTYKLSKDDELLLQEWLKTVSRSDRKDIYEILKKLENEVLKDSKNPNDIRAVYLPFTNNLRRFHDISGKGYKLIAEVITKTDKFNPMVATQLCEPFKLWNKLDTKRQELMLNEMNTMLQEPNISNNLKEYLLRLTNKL
With `COc1cc(OC)c2c(-c3ccccc3)cc(=O)oc2c1C(CC(=O)N1CCN(c2ccccc2)CC1)c1ccc2c(c1)OCO2` (configuration not stated) the inhibition was 5.15% (inactive). In the case of `C=CCn1c(=O)c2ccccc2n2c(SCC(=O)Nc3sc(C)c(CC)c3C(=O)OCC)nnc12`, the inhibition is reported as 1.54% (inactive). For `CS(=O)(=O)N(CC(=O)Nc1ccccc1C(=O)N1CCOCC1)c1ccc2c(c1)OCO2`, the inhibition was 24.9% (active). With `CS(=O)(=O)N(CC(=O)Nc1ccccc1C(=O)N1CCCC1)c1ccc2c(c1)OCO2` the inhibition was 4.85% (inactive). `CS(=O)(=O)N(CC(=O)Nc1ccccc1C(=O)N1CCOCC1)c1ccccc1` was tested, and the inhibition was -1.24% (inactive). In the case of `Cc1cc(C(=O)CSc2nnc(C3COc4ccccc4O3)n2C)c(C)n1-c1ccc(F)cc1` (configuration not stated), the inhibition is reported as 7.16% (inactive). `CCCOc1cccc(NC(=O)OC2CCN(C)CC2)c1` was tested, and the inhibition was -1.59% (inactive). `Cc1ccc(C(=O)Nc2ncc(Cc3ccc(F)cc3)s2)o1` was tested, and the inhibition was 3.37% (inactive). With `O=[N+]([O-])c1ccc(N/N=C\c2cccnc2)nc1` the inhibition was 6.43% (inactive). In the case of `COc1ccc(C(=O)Nc2nc3nccc(-c4ccccc4)n3n2)cc1`, the inhibition is reported as 0.22% (inactive). In the case of `CCOC(=O)c1c(NC(=O)CSc2ncnc3ccccc23)sc(C)c1C`, the inhibition is reported as 1.43% (inactive). With `COC(=O)c1c(NC(=O)CSc2ccccc2N)sc(C)c1C` the inhibition was 2.47% (inactive). `O=c1[nH]c(/C(=N\O)c2ccccc2)no1` was tested, and the inhibition was 10.2% (inactive). `Cc1nnc(SCc2ccc(Cl)cc2Cl)[nH]c1=O` was tested, and the inhibition was 4.54% (inactive). `S=c1[nH]nc(-c2ccc(Br)cc2)n1Cc1ccco1` was tested, and the inhibition was 3.64% (inactive). For `Cn1cccc1Cc1nnc(SCC(=O)NC2CCCCC2)n1-c1ccc(F)cc1`, the inhibition was 6.82% (inactive). For `CCOc1ccccc1N1CSC2=C(C#N)C(c3c(OC)ccc4ccccc34)CC(=O)N2C1` (configuration not stated), the inhibition was 18.2% (inactive). With `COc1ccc2ccccc2c1C1CC(=O)N2CN(C)CSC2=C1C#N` (configuration not stated) the inhibition was 16% (inactive). In the case of `COc1ccc2ccccc2c1C1CC(=O)N2CN(C3CCCCC3)CSC2=C1C#N` (configuration not stated), the inhibition is reported as 28% (active). `CCOc1ccccc1NC(=O)c1ccc(S(=O)(=O)N(C)C)cc1` was tested, and the inhibition was -1.64% (inactive). `COCc1nnc(NS(=O)(=O)c2ccc([N+](=O)[O-])cc2)s1` was tested, and the inhibition was 2.64% (inactive). `COc1ccc(NC(=S)N(CCc2c(C)[nH]c3ccccc23)Cc2ccco2)cc1` was tested, and the inhibition was -1.5% (inactive). `Cc1ccc(S(=O)(=O)NC2=NCCC2)cc1` was tested, and the inhibition was -0.29% (inactive). With `COc1ccc(C)cc1-n1nnnc1SC/C(O)=C(\C#N)c1nc2ccccc2[nH]1` the inhibition was -0.98% (inactive). With `Cc1oc2cc([N+](=O)[O-])c(O)c([N+](=O)[O-])c2c1C(=O)c1ccc(Cl)cc1` the inhibition was 16.5% (inactive). `COCc1cc(C)n(CC(=O)Nc2ccc(Cl)cc2Cl)c(=O)c1C#N` was tested, and the inhibition was 10.9% (inactive). `O=C(NCCc1nc2ccccc2[nH]1)/C(=C/c1ccco1)NC(=O)c1ccc(Br)cc1` was tested, and the inhibition was 3.21% (inactive). `O=C(NC1CCCCC1)NC1CC2CCC(C1)N2C(=S)NCc1ccco1` (configuration not stated) was tested, and the inhibition was 19.9% (inactive). With `CCOC(CCn1c(SCC(=O)Nc2cc(C)on2)nc2ccccc2c1=O)OCC` the inhibition was 4.19% (inactive). With `CC(=O)C(C)Oc1ccc2c3c(c(=O)oc2c1)CCCC3` (configuration not stated) the inhibition was 1.79% (inactive). For `CCN=C1SC(CC(=O)NCCc2ccc(OC)c(OC)c2)C(=O)N1CC` (configuration not stated), the inhibition was -3.87% (inactive). In the case of `Cc1nn2c(-c3ccccn3)ccnc2c1Br`, the inhibition is reported as 7.82% (inactive). `Cc1ccccc1CS(=O)(=O)Cc1ccc(C(=O)NCc2ccccn2)o1` was tested, and the inhibition was 11.9% (inactive). In the case of `CC1(CC(=O)N/N=C/c2cc([N+](=O)[O-])c(O)cc2O)OCCO1`, the inhibition is reported as 9.24% (inactive). `CCn1nnnc1NCc1ccc(N2CCCC2)cc1` was tested, and the inhibition was 5.58% (inactive). With `O=C1CCCc2c1nc(-c1ccc(F)cc1)n2O` the inhibition was 0.92% (inactive). `CCN=C1S/C(=C\c2cc(Br)ccc2OCC(=O)OCC)C(=O)N1CC` was tested, and the inhibition was 3.81% (inactive). `Cc1ccc(-n2c(P(C)(=O)O)nc3ccccc32)cc1` was tested, and the inhibition was -0.56% (inactive). For `c1ccn2c(SCc3ccc4c(c3)OCO4)nnc2c1`, the inhibition was 3.07% (inactive). `O=C(Nc1cccc(O)c1)c1ccccc1[N+](=O)[O-]` was tested, and the inhibition was -3.03% (inactive). For `COc1ccc(S(=O)(=O)Nc2ccc(O)c(Sc3ncn[nH]3)c2)cc1`, the inhibition was 18% (inactive). For `COc1ccccc1/C=C1\SC(=S)N(N2C(=O)CCCC2=O)C1=O`, the inhibition was 3% (inactive). For `CCOCc1nnc(NC(=O)c2ccc(NC(C)=O)cc2)s1`, the inhibition was 1.45% (inactive). For `CN1C(=O)/C(=C/c2ccccc2OCc2ccc(C(=O)O)cc2)NC1=S`, the inhibition was 22.6% (inactive). For `Cn1c(SCC(=O)Nc2ccc3c(c2)oc2ccccc23)nnc1-c1ccccc1`, the inhibition was 25.6% (active). `O=C(O)c1cccc(CN2C(=O)S/C(=C/c3cccc([N+](=O)[O-])c3)C2=O)c1` was tested, and the inhibition was 3.75% (inactive). For `CC1(C)Oc2ccc3ccc(=O)oc3c2/C(=C/N)C1=O`, the inhibition was 8.41% (inactive). For `O=C(NCc1ccc2c(c1)OCO2)C1CCCN(S(=O)(=O)c2cccs2)C1` (configuration not stated), the inhibition was 24.9% (active). With `O=C(O)CCC(=O)NNC(=O)c1cccc(Cl)c1` the inhibition was 8.54% (inactive). `Cn1c(Sc2ccccc2Cl)c(C=O)c2ccccc21` was tested, and the inhibition was 3.59% (inactive). With `CCCCCCCCCc1nc2sc3c(c2c(=O)n1NC(=O)c1ccccc1[N+](=O)[O-])CC(C)(C)OC3` the inhibition was -2.36% (inactive). In the case of `O=C(O)c1cccc2[nH]c(C(F)(F)F)nc12`, the inhibition is reported as 9.3% (inactive). `O=C(CSc1nnc(-c2ccccn2)n1Cc1ccccc1)N1CCOCC1` was tested, and the inhibition was 2.23% (inactive). `O=C(NC1CCCC1)C(c1ccncc1)N(Cc1cccs1)C(=O)c1csnn1` (configuration not stated) was tested, and the inhibition was 24.6% (active). For `CCOC(=O)c1sc2nc3c(SCC(=O)O)cc(C(=O)c4ccccc4O)cn3c(=O)c2c1C`, the inhibition was 9.02% (inactive). With `CCc1cc2c(-c3ccccc3)cc(=O)oc2c(CN2CCOCC2)c1O` the inhibition was 9.72% (inactive). In the case of `C=CCNC(=S)/N=c1/scc(C)n1C`, the inhibition is reported as 6.8% (inactive). With `O=C(COC(=O)c1cccc2ccccc12)Nc1ncc(C(F)(F)F)cc1Cl` the inhibition was 1.24% (inactive). With `COC(=O)c1ccc(-n2nnnc2SC)cc1` the inhibition was 26.3% (active). With `Cc1ccc(S(=O)(=O)Nc2nc3ccccc3nc2NCc2ccco2)cc1` the inhibition was 10.1% (inactive). In the case of `COCCn1c(SCc2cc(C(C)=O)ccc2OC)nc2cc(Cl)ccc2c1=O`, the inhibition is reported as 2.27% (inactive). In the case of `O=[N+]([O-])c1cccc(-c2ccc(/C=N/NC(=S)Nc3ccccc3)o2)c1`, the inhibition is reported as 2.03% (inactive). In the case of `NC(CC(=O)O)c1ccc(F)cc1` (configuration not stated), the inhibition is reported as 0.38% (inactive). In the case of `CCc1nnc(NS(=O)(=O)c2ccc(NC(=S)NC(=O)/C=C/c3ccc(OC)cc3)cc2)s1`, the inhibition is reported as 2.25% (inactive). `COc1ccc([N+](=O)[O-])cc1N(CC(O)CN1CCCCC1)S(=O)(=O)c1ccc(C)cc1` (configuration not stated) was tested, and the inhibition was 8.41% (inactive). `O=C(CCC1CCCC1)N1CCN(C(=O)COc2ccccc2)CC1` was tested, and the inhibition was 21.1% (inactive). For `CC(NC(=S)Nc1ccc(F)cc1)C(c1cccs1)N1CCOCC1` (configuration not stated), the inhibition was 1.91% (inactive). In the case of `O=C(Cn1nc2ccccc2n1)N/N=C/c1cc([N+](=O)[O-])ccc1O`, the inhibition is reported as 37.9% (inactive). For `CSc1nc2c(c(=O)n1-c1ccccc1)SCC2`, the inhibition was 9.44% (inactive). With `COc1cc2c(cc1OC)-c1cc(Nc3ccc4c(c3)OCCO4)nc(=O)n1CC2` the inhibition was 24.9% (active). For `Cc1c(C(c2ccccc2O)c2c(C)n(C)n(-c3ccccc3)c2=O)c(=O)n(-c2ccccc2)n1C`, the inhibition was -0.33% (inactive). With `O=C(Cc1c(C(=O)O)[nH]c2ccc(Cl)cc12)Nc1ccc2c(c1)OCCO2` the inhibition was 4.87% (inactive). For `Cc1noc(C)c1S(=O)(=O)N1CCCC(C(=O)N2CCN(C3CCCCC3)CC2)C1` (configuration not stated), the inhibition was 8.08% (inactive). With `Cc1ccc2c(c1)-c1c(cnn1CC(=O)NC(C)CCc1ccco1)CO2` (configuration not stated) the inhibition was 25.2% (active). In the case of `O=C1N/C(=N/O)S/C1=C/c1cccc([N+](=O)[O-])c1`, the inhibition is reported as 13.8% (inactive). With `CC(C)(C)c1ccc(C(=O)NNC(=O)c2ccc(Cl)cc2)cc1` the inhibition was 0.45% (inactive). In the case of `NC1=Nc2cccc3cccc1c23`, the inhibition is reported as 3.4% (inactive). `NS(=O)(=O)c1ccc(CCNC(=O)COC(=O)CCc2ccccc2)cc1` was tested, and the inhibition was -2% (inactive). With `COc1ccc(CNC(=O)C2CCN(S(=O)(=O)c3cccc4cccnc34)CC2)cc1` the inhibition was 11.4% (inactive). With `O=S(=O)(Nc1nc2ccc(S(=O)(=O)N3CCCC3)cc2s1)c1ccc(F)cc1` the inhibition was 17.8% (inactive). For `Cc1cccc(OCC(=O)Nc2cc(S(=O)(=O)N3CCCCC3)ccc2N2CCN(C)CC2)c1`, the inhibition was 5.64% (inactive). With `Cc1ccc(C(=O)Nc2nc(=O)n(C(=O)C3CC3)s2)cc1` the inhibition was 4.6% (inactive). For `CCO[C@@H]1OC(C(=O)N2CCOCC2)=C[C@H](c2ccc(C(F)(F)F)cc2)[C@H]1CCCO`, the inhibition was 2.16% (inactive). With `CC(=O)Cc1nsc(NC(=O)c2ccco2)n1` the inhibition was 0.74% (inactive). With `COc1ccc2cc1Oc1ccc(cc1)C[C@H]1c3cc(c(OC)cc3CCN1C)Oc1c(OC)c(OC)cc3c1[C@H](C2)N(C)CC3` the inhibition was 0.59% (inactive). `COc1ccc(OCCSc2nc3ccccc3c(=O)[nH]2)cc1` was tested, and the inhibition was 2.2% (inactive). With `C=C(C)C(=O)Nc1cccc(C2=NOC3(C2)C[C@@H](C(N)=O)N(C(=O)c2ccc(Cl)cc2)C3)c1` (some centres not stated) the inhibition was 4.17% (inactive). With `Cc1ccc(S(=O)(=O)Oc2ccccc2/C=N/NC(=O)c2nn(C)cc2[N+](=O)[O-])cc1` the inhibition was 9.1% (inactive). `COc1ccccc1N1CCN(C(c2ccc(N(C)C)cc2)c2nnnn2CCc2ccccc2)CC1` (configuration not stated) was tested, and the inhibition was -7.04% (inactive). `Cc1ccc(C2=Nc3ccc(Br)cc3C(c3ccncc3)=NN2)cc1` was tested, and the inhibition was -0.32% (inactive). For `O=C(CSc1nc2c(sc3ccccc32)c(=O)n1CCCN1CCOCC1)NCC1CCCO1` (configuration not stated), the inhibition was 1.22% (inactive). For `COc1cccc(C(C(=O)NC2CCCC2)N(C(=O)c2ccco2)C2CC2)c1OC` (configuration not stated), the inhibition was 11% (inactive).
